In all, about 6,200 compounds went through this assay and about 2,900 (47%) were called active. Cut-off read from the data, not from the text of the source: active = inhibition above about 50%; inactive = the rest. So high a share suggests a set chosen from earlier hits. Some of the results follow.
test: Mycobacterium tuberculosis growth inhibition, primary screen (AID 1259343); conditions: inhibition: at 10 µM, active compounds read high; outcome: 10 uM

Compound	inhibition
CN(C)c1cc(-c2noc(Cc3ccccc3Cl)n2)ccn1	67% (active)
CCCCN(CCCC)CCCCSc1ccc(O)cc1	74.1% (active)
CCOC(=O)C1C(=O)CC(O)(c2ccc(Br)cc2)CC1C=C(Cl)Cl (configuration not stated)	34% (inactive)
Cc1ccc(-c2nnc(SCC(=O)N3CCC(C)CC3)o2)cc1	-35.9% (inactive)
Cc1ccc(C(O)c2ncc(-c3cccc(F)c3)[nH]2)cc1 (configuration not stated)	11.8% (inactive)
COc1cccc(C=NNC(=O)c2cc(-c3ccc(Cl)s3)[nH]n2)c1	68% (active)
CCc1c(C)nc(-n2nc(C)cc2NC(=O)c2cc(C(F)(F)F)cc(C(F)(F)F)c2)[nH]c1=O	-3.31% (inactive)
Clc1ccccc1-c1nnc(-c2ccc3c(c2)OCO3)o1	72.5% (active)
CC(=NNS(=O)(=O)c1ccc(Br)cc1)c1ccc(Cl)s1	29.9% (inactive)
Cc1cc(=O)[nH]c(-n2nc(C)cc2NC(=O)C23CC4CC(CC(C4)C2)C3)n1	99.3% (active)
O=C(OCC(=O)N1CCN(c2ccc(F)cc2)CC1)c1ccc(O)cc1	87.3% (active)
Nc1nccnc1C(=O)NCCSCc1ccsc1	-5.01% (inactive)
CC(NC(=O)c1ccc(-c2ccccc2F)s1)C(=O)N1CCCCC1 (configuration not stated)	18.5% (inactive)
Cc1cccc(-n2cc(CNCc3ccc(C)o3)c(-c3cccc(F)c3)n2)c1	46.5% (inactive)
Cn1ncc2c(N3CCC(OCc4cccnc4)CC3)nc(C(C)(C)C)nc21	85.9% (active)
O=C(O)COc1ccc2cc(Br)ccc2c1	78.5% (active)
CCCc1ccc(C(O)c2ncc(-c3cccc(F)c3)[nH]2)cc1 (configuration not stated)	35.4% (inactive)
CC(C)Oc1ccc(C(=O)NCc2cccs2)cc1	34.9% (inactive)
Cc1ccccc1-n1cc(CN(C)Cc2nc(-c3ccccc3)no2)cn1	86% (active)
C=CCc1c(C)nc2c(-c3cccc(Cl)c3)c(C)[nH]n2c1=O	99.8% (active)
O=[N+]([O-])c1cc(NC(=S)NC2CCCCC2)ccc1Cl	99.3% (active)
CC(C)(O)C#Cc1ccc(C(=O)NCc2cnn(-c3ccc(F)cc3)c2)o1	36.3% (inactive)
O=C(Cc1noc(C2CC2c2ccc(Cl)cc2)n1)NC1CCCC1 (configuration not stated)	91.9% (active)
COc1cccc(Cc2nsc(Oc3ccc(CC(=O)O)cc3)n2)c1	88.3% (active)
CCOc1ccc(C2=NCC(CSc3n[nH]c(N)n3)S2)cc1 (configuration not stated)	19.9% (inactive)
CC(=O)NC(c1ccccc1)(c1ccccc1)C(F)(F)F	7.55% (inactive)

Compound	inhibition
CCCc1cc(=O)[nH]c(-n2nc(C)cc2NC(=O)c2cc(OCC)c(OCC)c(OCC)c2)n1	100% (active)
Cc1nnc2sc(-c3ccccc3NC(=S)NC(=O)c3cc4ccccc4o3)nn12	57.4% (active)
O=c1c(C=NCc2ccco2)c(NCc2ccco2)nc2ccccn12	88.3% (active)
CN1CC(=O)N(CCCC(=O)Nc2ccc(OCc3ccccc3)cc2)C1=O	93.5% (active)
CC(=O)Oc1ccc2c(=O)oc(COc3ccc(C)c(C)c3)nc2c1	60.8% (active)
Cn1cc(-c2nn(-c3ccccc3)cc2C=NNC(N)=S)c2ccccc21	16.3% (inactive)
Cn1c(SC2CCCc3ccccc32)nnc1-c1ccco1 (configuration not stated)	27.9% (inactive)
O=C(Nc1ccc(Oc2ccccc2F)cc1)C1CCN(C(=O)c2ccncc2)CC1	90.8% (active)
CC(C)N1C(=O)c2ccccc2NS1(=O)=O	72.9% (active)
CC(Cc1ccccc1Cl)NC(=O)c1ccccn1 (configuration not stated)	70.5% (active)
Cc1ccc(C=NNC(=S)NC(C)C)o1	54.2% (active)
CCc1ccccc1NS(=O)(=O)c1cc(Cl)cnc1N	1.41% (inactive)
O=C(c1cc(Br)cc(Br)c1)N1CCCCCC1	-4.59% (inactive)
CCCC(CCC)=NNc1ncnc2sc(C)c(C)c12	96.3% (active)
CCn1c(O)c(C=NC2CCCCCC2)c(=O)n(CC)c1=S	102% (active)
OC(c1ccc(Cl)c(F)c1)c1ncc(-c2cccc(F)c2)[nH]1 (configuration not stated)	36.1% (inactive)
CCOC(=O)N1CCN(C(=O)CSc2cc(-c3ccccc3)ncn2)CC1	93.6% (active)
COc1ccc(N2CCN(C(=O)CCl)CC2)cc1	77.2% (active)
CC(OC(=O)c1ccco1)C(=O)Nc1ccc(OC(F)F)c(Cl)c1 (configuration not stated)	4.36% (inactive)
CN(CCC#N)c1ccc(C=NNC(N)=S)cc1	29.2% (inactive)
COCCC(=O)N1CCC(C(=O)Nc2cccc(-c3cccc(Cl)c3)c2)CC1	8.7% (inactive)
c1ccc(-c2nnc3n2NC(c2ccc4c(c2)OCO4)S3)cc1 (configuration not stated)	-2.01% (inactive)
O=C(Nc1ccc(Cl)c(Cl)c1)Nc1cc(C(F)(F)F)c[nH]c1=O	9.25% (inactive)
COc1ccc(-n2nc([N+](=O)[O-])c(=NCCC3=CCCCC3)n2O)cc1	95.6% (active)
COC(=O)c1ccc(C=CC(=O)c2ccc(OC)cc2)cc1	47.6% (inactive)
COc1ccc(-c2csc(NC3CCCC3)n2)c(OC)c1	16.6% (inactive)

Compound	inhibition
CCCCc1ccc(N2C3=[N+](CCCS3)CC2(O)c2ccc(C)cc2)cc1 (configuration not stated)	79.3% (active)
Cc1nc(COC(=O)c2cc3ccccc3cc2O)oc1C	54.9% (active)
COc1ccc(Cl)cc1C(=O)Nc1cc(C)nn1-c1nc2c(c(=O)[nH]1)CCC2	95.5% (active)
CCN(CC)CCNC(=O)c1cc(NC(=O)Nc2cccc(Br)c2)ccc1N1CCCCC1	39.5% (inactive)
Cc1c(C#N)c2nc3ccccc3n2c(=O)/c1=C/Nc1ccc(F)cc1	-33.8% (inactive)
Cc1nc(C)c(-c2csc(Nc3cccnc3)n2)s1	35.7% (inactive)
CCCCCCCCN1C(=O)CC(=O)NC1=S	27.6% (inactive)
Cc1ccc(-c2ccc(=O)n(Cc3ccccc3F)n2)cc1	28.8% (inactive)
CC(C)c1cc(=O)[nH]c(-n2nc(-c3cccs3)cc2NC(=O)c2ccc(Br)o2)n1	99.9% (active)
CNc1nc(=S)[nH]c2ccccc12	72.5% (active)
O=c1c2cnc(N3CCOCC3)nc2ccn1-c1ccc(Cl)c(Cl)c1	12.3% (inactive)
C=CCNCC(=O)N(Cc1ccccc1)Cc1ccc(C)s1	21.1% (inactive)
CCCSc1nnc(-c2c(Cl)c(CC)nn2C)s1	52.5% (active)
Clc1cc2c(c(CSc3nnc(-c4ccco4)o3)c1)OCOC2	86.3% (active)
CCCc1cc(=O)[nH]c(-n2nc(C)cc2NC(=O)Cc2ccc(OCC)cc2)n1	-19.4% (inactive)
O=C(O)c1csc(-c2ccc(Cl)cc2Cl)n1	39.2% (inactive)
COc1c(F)cc(NS(=O)(=O)N(C)Cc2ccccc2)cc1F	31.6% (inactive)
Cn1nnc2c(Nc3ccc(Nc4ccccc4)cc3)ncnc21	9.73% (inactive)
NS(=O)(=O)c1ccc2c(c1)CCN2Cc1cc(F)cc2c1OCOC2	3.61% (inactive)
O=C(NCc1ccncc1)c1ccc(-c2ccc(C3CCCCC3)cc2)s1	8.46% (inactive)
COc1ccc(OCCCOc2ccc(Cl)cc2Cl)cc1	27.8% (inactive)
CC(C)(CNC(=O)c1ccccn1)c1ccccc1	65.7% (active)
Cc1oc2cc(OC(C)C)ccc2c(=O)c1Oc1ccccc1	8.96% (inactive)
Cc1cc(=O)[nH]c(-n2nc(C)cc2NC(=O)C2c3ccccc3Oc3ccccc32)n1	100% (active)
CC(C)(C)OC(=O)NCC1CCCCN1C(=O)c1cc(-c2ccccc2F)on1 (configuration not stated)	14% (inactive)
O=C(NCC(=O)N1CCN(Cc2ccc(OC(F)(F)F)cc2)CC1)c1ccco1	94.3% (active)

Compound	inhibition
COc1cccc(OCC(=O)Oc2ccc(C(=O)c3ccc(C)cc3)cc2)c1	53% (active)
CCc1nc2sc3c(NCCN(C)C)ncnc3c2c2c1CCCC2	47.1% (inactive)
COC(=O)CSc1ncnc2c1nnn2Cc1ccc(F)cc1	-38.1% (inactive)
O=S(=O)(Nc1ccc(F)cc1F)c1ccc(Cl)cc1F	-21.9% (inactive)
CCOc1ccccc1OCCOc1ccccc1F	88.9% (active)
CC(NC(=O)C1=NNC(=O)CC1)C12CC3CC(CC(C3)C1)C2 (configuration not stated)	68% (active)
CSc1ccc(-c2nc(CN3CCN(c4cnccn4)CC3)c(C)o2)cc1	inactive
CCC(=O)c1ccc(OCc2cc(-c3ccccc3)on2)cc1	92.5% (active)
CC1(C)OCC(CN2C(=O)c3ccccc3NC2c2c[nH]c3cnc(OCc4ccccc4)cc23)O1 (configuration not stated)	32.8% (inactive)
O=c1nc(/C=C/c2ccc(Br)cc2)cc(C(F)(F)F)[nH]1	100% (active)
O=C(CCl)N1CCN(c2ccccc2F)CC1	97.1% (active)
Cc1nc(-c2c[nH]c(C(=O)N(C)C3CCC(C)CC3)c2)cs1 (configuration not stated)	29.5% (inactive)
Cc1ccc(-n2nc(C(=O)c3ccc(Cl)cc3)c(N)c(C#N)c2=O)cc1	94.6% (active)
O=C(Nc1ccc(-c2ccccc2)cc1)N[C@@H](Cc1ccccc1)C(=O)N1CCC(C(=O)N2CCCCC2)CC1	76.3% (active)
CCc1cccc2c3c([nH]c12)C(CC)(CC(=O)O)OCC3 (configuration not stated)	56.6% (active)
COc1ccc(C)cc1C(=O)Nc1ccc(N2CCCCC2)nc1	2.05% (inactive)
O=c1ccc(-c2cccc(Br)c2)nn1Cc1ccc(F)cc1	8.75% (inactive)
CN(Cc1nc2c(s1)CCCC2)C(=O)Cc1ccccc1O	82.4% (active)
COc1cc(/C=C/C(=O)Nc2cc(C)nn2-c2nc3c(c(=O)[nH]2)CCC3)cc(OC)c1OC	2.27% (inactive)
Clc1cccc(C2Nc3cccc4cccc(c34)N2)c1Cl	97.7% (active)
CCCCCCSC1=C(C#N)C2(CCCCC2)C(C#N)C(=O)N1 (configuration not stated)	4.19% (inactive)
O=C(c1csc(COc2ccc(F)cc2F)n1)N1CCCC1	-0.05% (inactive)
CSCCCNC(=S)Nc1ccc(N2CCOCC2)cc1	20.7% (inactive)
CCc1cc(=O)[nH]c(-n2nc(C)cc2NC(=O)Cc2ccc(OC)cc2)n1	101% (active)

— PubChem BioAssay AID1259343 (VanderVen Lab, College of Veterinary Medicine, Cornell …, 2017)
